From PubChem BioAssay (NCI)
“And” between values parts separate entries of the source, which are not always exact repeats. Equal entries are not always repeated. This is part of a sample that, as a whole, favours compounds with a hit. Of some 83,000 tested, about 20% had one in any assay.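 In brief: 96-well plates, 48 h treatment, single concentration, percent growth endpoint.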 A number with no mark means an inactive call. The source made the active and inactive calls. How the source made its calls: active means growth percent below 10; inactive means the rest.

Experiments:
Test in all cases: NCI-60 one-dose screen, 48 h (100 = growth as untreated, 0 = no growth, -100 = all killed)
Details in all cases: 10 µM unless noted
NCI/ADR-RES ovarian = tested on: NCI/ADR-RES ovarian
T-47D breast = tested on: T-47D breast
BT-549 breast = tested on: BT-549 breast
SW-620 colon = tested on: SW-620 colon
MCF7 breast = tested on: MCF7 breast
HCT-116 colon = tested on: HCT-116 colon
HCC-2998 colon = tested on: HCC-2998 colon
KM12 colon = tested on: KM12 colon
MDA-MB-435 melanoma = tested on: MDA-MB-435 melanoma

Row | Compound | growth (NCI/ADR-RES ovarian) | growth (T-47D breast) | growth (BT-549 breast) | growth (SW-620 colon) | growth (MCF7 breast) | growth (HCT-116 colon) | growth (HCC-2998 colon) | growth (KM12 colon) | growth (MDA-MB-435 melanoma)
1 | OCCN=Cc1c[nH]c2ccccc12 | 100% | 94.5% | 107% | 93.3% | 93% | 96.7% | 107% | 102% | –
2 | Oc1ccccc1C=NCCN=Cc1ccccc1O | 103% | 103% | 106% | 100% | 97.7% | 94.2% | 105% | 104% | –
3 | O=[N+]([O-])c1c(Cl)cc(Cl)c([N+](=O)[O-])c1Cl | 103% | 22.2% | 114% | 65.6% | 45.9% | 88.5% | 114% | -2.82% (active) | –
4 | O=C(O)C(O)c1ccc(Cl)cc1 (stereo not drawn) | 106% and 107% | 93.1% and 138% | 101% and 103% | 107% and 103% | 97.1% and 106% | 93.7% and 95.1% | 98.3% and 108% | 108% and 100% | –
5 | O=CC1(c2ccccc2)CCN(Cc2ccccc2)CC1 | 101% | 105% | 106% | – | 103% | 102% | 101% | 101% | 98.5%
6 | CC(=O)C(N)Cc1ccccc1 (stereo not drawn) | 99.4% | 78.3% | 96% | – | 93.6% | 86.3% | 96.3% | 106% | 102%
7 | c1ccc2c(c1)sc1ccccc12 | 99.4% | 112% | 96.7% | 106% | 102% | 96.6% | 97.3% | 103% | –
8 | COC12CC3(C)C(C4=CC(=O)OC4)CCC3(O)C3CCC4=CC(=O)CCC4(CO1)C32 (stereo not drawn) | 113% | 116% | – | 105% | 98.1% | 101% | 131% | 114% | 106%
9 | Nc1c(Cl)c(Cl)nc(C(=O)O)c1Cl | 101% | 101% | – | 99.1% | 95.2% | 97.3% | 95.7% | 101% | 106%
10 | CCOC(=O)P(=O)(OCC)OCC | 109% | 108% | – | 106% | 106% | 111% | 106% | 113% | 120%
11 | Oc1cc(N2CC2)c(O)cc1N1CC1 | 1.01% (active) | 19.2% | 30% | 3.72% (active) | – | 6.02% (active) | -55.2% (active) | -52.7% (active) | –
12 | CN(C)c1ccc(N)cc1 | 104% and 85.3% | 90.7% and 28.5% | 107% and 72% | 99.1% and 65.6% | – | 117% and 14.8% | 106% | 107% and 34.7% | –
13 | O=[N+]([O-])c1ccc(P(=O)(O)O)cc1 | 103% | – | 89.9% | 105% | 91.2% | 96.6% | 102% | 115% | 101%
14 | CCC(=O)C(CC(C)[N+](C)(C)C)(c1ccccc1)c1ccccc1 (stereo not drawn) | 102% | – | 67.5% | 104% | 90.7% | 93.6% | 102% | 107% | 104%
15 | O=C1NC(=O)C(=Cc2ccccc2)C(=O)N1 | – | 94.8% and 105% | 106% and 116% | 103% and 105% | 145% and 102% | 94% and 102% | 99.6% and 117% | 114% and 108% | 113% and 104%
